# From the supplement of paper PMC8728848
# This excerpt belongs to a sample that is enriched for the strongest signals.
# B1: Sp8391B-bot-388-20-388 (Bacteroides ovatus) (protein)
# chain: GCQNNDENEQHYDNKLFISASNFTKEILFKAGDTNVETGLSVAIAKPEEHDIKVTMSPAPELLSTYKLAYYDETAVLLSEEHYSMPETSTTIKSGSIVSPELPIEFINTGELDIKTTYVLPVTIKSVEGIGVLQSAKTYYYVFRGASLINVVCNISRNRAYPDFKNDSKFNNLTENTMEILFKANSFPNTLNTLMGIESNYLLRIGDATIPNNQLQVATSVNNCTSADLQLESGKWYHVAVAFNKGNVKVYINGVEKLSGSTGKSSVSLGAKHTNEEDGSRCFWVGYSYKDDRYFDGVVSEVRIWNRALTAEEIQATNHFYTIEPESEGLIAYWKFDEGSGTVAKDYSVSGYDLTIEKEPKWESVSLPQ
# Tests used:
# Assay in all cases: glycan array binding signal (z-score within array); higher = stronger binding
# Settings in all cases: glycan notation: IUPAC condensed, linker removed
# Fuc(a1-2)Gal = biological target: Fuc(a1-2)Gal
# Method in brief: (§1)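 From the Consortium for Functional Glycomics database, 3228 arrays were curated, keeping only those whose protein sequence was available. Binding is given as a within-array Z-score averaged across arrays sharing a protein sequence and across linkers. Negative Z-scores can be read as non-binding.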
# [1] = biological target: Fuc(a1-2)Gal(b1-3)GlcNAc(b1-2)Man(a1-3)[Fuc(a1-2)Gal(b1-3)GlcNAc(b1-2)Man(a1-6)]Man(b1-4)GlcNAc(b1-4)GlcNAc
# Method in brief: as §1
# [2] = biological target: Fuc(a1-2)Gal(b1-3)GlcNAc(b1-3)[Gal(b1-4)GlcNAc(b1-6)]Gal(b1-4)Glc
# Method in brief: as §1
# [3] = biological target: Fuc(a1-2)Gal(b1-3)[Fuc(a1-4)]GlcNAc(b1-3)[Gal(b1-4)GlcNAc(b1-6)]Gal(b1-4)Glc
# Method in brief: as §1
# [4] = biological target: Fuc(a1-2)Gal6S(b1-3)GlcNAc6S
# Method in brief: as §1
# [5] = biological target: Fuc(a1-2)[Gal(a1-3)]Gal(b1-4)GlcNAc
# Method in brief: as §1
# [6] = biological target: Fuc(a1-2)[GalNAc(a1-3)]Gal(b1-3)GlcNAc(b1-2)Man(a1-3)[Fuc(a1-2)[GalNAc(a1-3)]Gal(b1-3)GlcNAc(b1-2)Man(a1-6)]Man(b1-4)GlcNAc(b1-4)GlcNAc
# Method in brief: as §1
# [7] = biological target: Fuc(a1-2)[GalNAc(a1-3)]Gal(b1-3)GlcNAc(b1-3)GalNAc
# Method in brief: as §1
# [8] = biological target: Fuc(a1-2)[GalNAc(a1-3)]Gal(b1-4)[Fuc(a1-3)]GlcNAc(b1-3)GalNAc
# Method in brief: as §1
# [9] = biological target: Fuc(a1-3)[Gal(b1-4)]GlcNAc(b1-6)GalNAc
# Method in brief: as §1
# [10] = biological target: Gal(a1-3)Gal(b1-3)[Fuc(a1-4)]GlcNAc(b1-2)Man(a1-3)[Gal(a1-3)Gal(b1-3)[Fuc(a1-4)]GlcNAc(b1-2)Man(a1-6)]Man(b1-4)GlcNAc(b1-4)GlcNAc
# Method in brief: as §1
# Gal(a1-3)Gal(b1-4)GlcNAc = biological target: Gal(a1-3)Gal(b1-4)GlcNAc
# Method in brief: as §1
# [11] = biological target: Gal(a1-3)Gal(b1-4)[Fuc(a1-3)]GlcNAc
# Method in brief: as §1
# Gal(a1-3)GalNAc = biological target: Gal(a1-3)GalNAc
# Method in brief: as §1
# [12] = biological target: Gal(a1-4)Gal(b1-3)GlcNAc(b1-2)Man(a1-3)[Gal(a1-4)Gal(b1-3)GlcNAc(b1-2)Man(a1-6)]Man(b1-4)GlcNAc(b1-4)GlcNAc
# Method in brief: as §1
# [13] = biological target: Gal(b1-3)GalNAc(b1-4)Gal(b1-4)Glc
# Method in brief: as §1
# [14] = biological target: Gal(b1-3)GlcNAc(b1-2)Man(a1-3)[Gal(b1-3)GlcNAc(b1-2)Man(a1-6)]Man(b1-4)GlcNAc(b1-4)GlcNAc
# Method in brief: as §1
# [15] = biological target: Gal(b1-3)GlcNAc(b1-3)Gal(b1-4)Glc
# Method in brief: as §1
# [16] = biological target: Gal(b1-3)GlcNAc(b1-3)Gal(b1-4)[Fuc(a1-3)]GlcNAc(b1-6)[Gal(b1-3)GlcNAc(b1-3)]Gal(b1-4)Glc
# Method in brief: as §1
# [17] = biological target: Gal(b1-3)[Neu5Ac(a2-6)]GalNAc
# Method in brief: as §1
# [18] = biological target: Gal(b1-3)[Neu5Ac(a2-6)]GlcNAc(b1-4)Gal(b1-4)Glc
# Method in brief: as §1
# [19] = biological target: Gal(b1-4)GlcNAc(b1-2)Man(a1-3)[Gal(b1-4)GlcNAc(b1-2)Man(a1-6)][GlcNAc(b1-4)]Man(b1-4)GlcNAc(b1-4)[Fuc(a1-6)]GlcNAc
# Method in brief: as §1
# [20] = biological target: Gal(b1-4)GlcNAc(b1-3)Gal(b1-4)GlcNAc(b1-3)Gal(b1-4)GlcNAc(b1-2)Man(a1-3)[Gal(b1-4)GlcNAc(b1-3)Gal(b1-4)GlcNAc(b1-3)Gal(b1-4)GlcNAc(b1-2)Man(a1-6)]Man(b1-4)GlcNAc(b1-4)GlcNAc
# Method in brief: as §1
# [21] = biological target: Gal(b1-4)GlcNAc(b1-3)Gal(b1-4)GlcNAc(b1-3)Gal(b1-4)GlcNAc(b1-3)Gal(b1-4)GlcNAc(b1-2)Man(a1-3)[Gal(b1-4)GlcNAc(b1-3)Gal(b1-4)GlcNAc(b1-3)Gal(b1-4)GlcNAc(b1-3)Gal(b1-4)GlcNAc(b1-2)Man(a1-6)]Man(b1-4)GlcNAc(b1-4)GlcNAc
# Method in brief: as §1
# [22] = biological target: Gal(b1-4)GlcNAc(b1-3)Gal(b1-4)GlcNAc(b1-3)Gal(b1-4)GlcNAc(b1-3)Gal(b1-4)GlcNAc(b1-2)[Gal(b1-4)GlcNAc(b1-3)Gal(b1-4)GlcNAc(b1-3)Gal(b1-4)GlcNAc(b1-3)Gal(b1-4)GlcNAc(b1-6)]Man(a1-6)[Gal(b1-4)GlcNAc(b1-3)Gal(b1-4)GlcNAc(b1-3)Gal(b1-4)GlcNAc(b1-3)Gal(b1-4)GlcNAc(b1-2)Man(a1-3)]Man(b1-4)GlcNAc(b1-4)[Fuc(a1-6)]GlcNAc
# Method in brief: as §1
# [23] = biological target: Gal(b1-4)GlcNAc(b1-3)Gal(b1-4)GlcNAc(b1-3)Gal(b1-4)GlcNAc(b1-3)Gal(b1-4)GlcNAc(b1-3)Gal(b1-4)GlcNAc(b1-2)[Gal(b1-4)GlcNAc(b1-3)Gal(b1-4)GlcNAc(b1-3)Gal(b1-4)GlcNAc(b1-3)Gal(b1-4)GlcNAc(b1-3)Gal(b1-4)GlcNAc(b1-6)]Man(a1-6)[Gal(b1-4)GlcNAc(b1-3)Gal(b1-4)GlcNAc(b1-3)Gal(b1-4)GlcNAc(b1-3)Gal(b1-4)GlcNAc(b1-3)Gal(b1-4)GlcNAc(b1-2)Man(a1-3)]Man(b1-4)GlcNAc(b1-4)[Fuc(a1-6)]GlcNAc
# Method in brief: as §1
# [24] = biological target: Gal(b1-4)GlcNAc(b1-3)[Fuc(a1-3)GlcNAc(b1-6)]Gal(b1-4)Glc
# Method in brief: as §1
# [25] = biological target: Gal(b1-4)GlcNAc(b1-3)[GlcNAc(b1-6)]Gal(b1-4)GlcNAc
# Method in brief: as §1
# [26] = biological target: Gal(b1-4)GlcNAc(b1-6)Gal(b1-4)GlcNAc
# Method in brief: as §1
# Gal(b1-4)GlcNAc6P = biological target: Gal(b1-4)GlcNAc6P
# Method in brief: as §1
binder,measurement,setting,value
B1,glycan array binding signal (z-score),Fuc(a1-2)Gal,-0.522
same,glycan array binding signal (z-score),[1],2.69
same,glycan array binding signal (z-score),[2],-0.322
same,glycan array binding signal (z-score),[3],1.29
same,glycan array binding signal (z-score),[4],-0.154
same,glycan array binding signal (z-score),[5],-0.199
same,glycan array binding signal (z-score),[6],0.439
same,glycan array binding signal (z-score),[7],-0.474
same,glycan array binding signal (z-score),[8],-0.673
same,glycan array binding signal (z-score),[9],4.03
same,glycan array binding signal (z-score),[10],8.13
same,glycan array binding signal (z-score),Gal(a1-3)Gal(b1-4)GlcNAc,-0.489
same,glycan array binding signal (z-score),[11],-0.616
same,glycan array binding signal (z-score),Gal(a1-3)GalNAc,-0.069
same,glycan array binding signal (z-score),[12],2.6
same,glycan array binding signal (z-score),[13],0.437
same,glycan array binding signal (z-score),[14],3.77
same,glycan array binding signal (z-score),[15],0.105
same,glycan array binding signal (z-score),[16],12.8
same,glycan array binding signal (z-score),[17],-0.208
same,glycan array binding signal (z-score),[18],-0.044
same,glycan array binding signal (z-score),[19],-0.897
same,glycan array binding signal (z-score),[20],2.45
same,glycan array binding signal (z-score),[21],2.49
same,glycan array binding signal (z-score),[22],-0.629
same,glycan array binding signal (z-score),[23],-0.112
same,glycan array binding signal (z-score),[24],0.415
same,glycan array binding signal (z-score),[25],0.193
same,glycan array binding signal (z-score),[26],0.486
same,glycan array binding signal (z-score),Gal(b1-4)GlcNAc6P,0.015
